ELG1 DNA repair: qHTS screen for small molecules that inhibit ELG1-dependent DNA repair in human embryonic kidney (HEK293T) cells expressing luciferase-tagged ELG1; HEK293T ELG1-luciferase reporter, luminescence, 16 h; DNA damage induced by 5-fluorouridine; actives 2.3% (n = 330,000); Potency, µM (titrated, usually from 46.1 µM), usual class: inhibitors; also: nearly all actives have a fitted effect of over 55% in size
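HEK293T cells expressing luciferase-tagged ELG1 (2,000/well) received 5-Fluorouridine plus compound or DMSO for 16 hr at 37 °C. Luciferase was read by ONE-Glo luminescence after 30 min at room temperature.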
RORg inh: qHTS for inhibitors of ROR gamma transcriptional activity. Drosophila S2 Gal4-RORgamma UAS-luciferase reporter, 20 h. Potency, µM (doses to about 53.6 µM), most hits filed as inhibitors. actives 5.4% (n = 310,000). AID 2551, 2010; also: nearly all actives have a fitted effect of over 60% in size
Target sequence (P51450 whole entry, looked up, the tested form may be a part): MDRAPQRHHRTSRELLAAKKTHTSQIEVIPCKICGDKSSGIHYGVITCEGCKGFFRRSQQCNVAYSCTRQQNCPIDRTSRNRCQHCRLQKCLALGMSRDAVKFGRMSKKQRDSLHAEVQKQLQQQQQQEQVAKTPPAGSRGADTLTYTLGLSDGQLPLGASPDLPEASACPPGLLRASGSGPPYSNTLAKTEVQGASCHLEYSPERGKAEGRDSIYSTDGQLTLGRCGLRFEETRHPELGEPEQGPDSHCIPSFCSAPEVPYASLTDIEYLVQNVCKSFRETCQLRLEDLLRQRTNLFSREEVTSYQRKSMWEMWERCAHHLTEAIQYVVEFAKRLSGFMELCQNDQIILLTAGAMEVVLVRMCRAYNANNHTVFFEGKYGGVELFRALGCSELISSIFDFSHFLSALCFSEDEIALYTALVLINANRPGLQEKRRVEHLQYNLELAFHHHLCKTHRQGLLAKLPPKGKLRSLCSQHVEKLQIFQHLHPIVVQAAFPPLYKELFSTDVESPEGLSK
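Stable Schneider cell line, Gal4 DNA-binding domain fused to ROR gamma, UAS-luciferase. Cmpd 1 hr RT → CuSO4 700 uM final → 20 hr RT → luciferase reagent 10 min → luminescence.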
VP16 counter: VP16 counterscreen qHTS for inhibitors of ROR gamma transcriptional activity | Drosophila S2 Gal4-VP16 UAS-luciferase, luminescence, 20 h | Potency, µM (top dose mostly 53.6 µM), most hits filed as inhibitors | actives 3.5% (n = 310,000);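 also: Gal4-VP16 expression switched on by copper sulfate through the metallothionein promoter; nearly all actives have a fitted effect of over 50% in size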
IL-1B inflam inh: qHTS for Inhibitors of Inflammasome Signaling: IL-1-beta AlphaLISA Primary Screen | THP-1 LPS/ATP IL-1B secretion, AlphaLISA, 16 h; stronger effect = lower value | activity change, % at 57.5 µM | actives 4.7% (n = 360,000) | AID 743279, 2014; in the data active = activity change below about -50%; inconclusive = mostly about -30% to -49%
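THP-1 cells pretreated 1 hr with compounds (up to 57.5 uM final), then stimulated with LPS (250 ng/mL final) plus ATP (1.25 mM final); secreted IL-1B measured by AlphaLISA after 16 hr, decreased signal indicating inhibition.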
DT40 TDP1 CPT: qHTS for Inhibitors of human tyrosyl-DNA phosphodiesterase 1 (TDP1): qHTS in cells in presence of CPT | chicken DT40 Tdp1-/-;hTDP1 cells + 20 nM CPT, ATP luminescence, 48 h | Potency, µM (top dose mostly 46.2 µM), hits mostly inhibitors | actives 12% (n = 420,000) | AID 686979, 2013; also: nearly all actives have a fitted effect of over 55% in size
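Cell growth measured by CellTiter-Glo luminescence after a minimum 48 h, 37 C compound exposure with 20 nM CPT in Tdp1-knockout DT40 cells stably expressing hTDP1, seeded 400/well; qHTS titration format.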
DT40 TDP1 no CPT: qHTS for Inhibitors of human tyrosyl-DNA phosphodiesterase 1 (TDP1): qHTS in cells in absence of CPT. DT40 Tdp1-/- hTDP1 cells, no CPT, ATP luminescence, 48 h. Potency, µM (doses to about 46.2 µM), usual class: inhibitors. actives 15% (n = 420,000); also: nearly all actives have a fitted effect of over 55% in size
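Readout: luminescence from CellTiter-Glo after 30 min in the dark at RT. Cells: DT40 Tdp1-/- with stable hTDP1, 400/well. Exposure: compounds alone, ≥48 hr, 37 °C.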
Large screens that a line does not name were inactive. Shown are actives, neighbours in structure and some others; about 21% of the full set was active somewhere. Unless noted, calls follow the shape of the dose curve; as a rule, active = well fitted curve in the direction sought with a large enough effect; inconclusive = small, poorly fitted or top-dose-only effect, or another doubt; inactive = no such curve, though single readings can be large; an effect the other way counts as inactive or inconclusive.

CC(OC(=O)Cn1cnc2c1c(=O)n(C)c(=O)n2C)C(=O)NC1CCCCC1C (configuration not stated)	none (no result: RORg inh, VP16 counter)
COC(=O)CSc1nnc(-c2ccc(S(=O)(=O)N3CCCC3)cc2)o1	IL-1B inflam inh -52
CN(CC(=O)Nc1ccc(F)c(F)c1F)C(=O)c1ccc2c(c1)S(=O)(=O)N=C1CCCCCN12	none (no result: RORg inh, VP16 counter)
CNc1ccc(-c2ccccc2OC)cn1	none (no result: ELG1 DNA repair, RORg inh, VP16 counter)
Cc1csc(NC(=O)c2c(-c3c(Cl)cccc3Cl)noc2C)n1	DT40 TDP1 no CPT inconclusive
CC(=O)NCCNC(=O)C1Cc2c(-c3ccc4c(c3)OCO4)ccnc2O1 (configuration not stated)	none (no result: ELG1 DNA repair, RORg inh, VP16 counter)
CN1c2ccccc2C(C)(C)C12C=Nc1c(ccc3ccccc13)O2 (configuration not stated)	ELG1 DNA repair inconclusive, RORg inh inconclusive, VP16 counter 20µM, IL-1B inflam inh -57.9
Cn1nc(C(=O)NNC(=O)c2ccccc2Br)c2ccccc2c1=O	none (no result: RORg inh, VP16 counter)
CCOc1ccc(/C=N/Nc2nc(N3CCCC3)nc(N3CCCC3)n2)cc1OC	ELG1 DNA repair inconclusive, RORg inh 13µM, VP16 counter inconclusive, DT40 TDP1 no CPT inconclusive
O=C(N/N=C/c1ccccn1)c1cc(-c2ccccc2)nc2ccccc12	RORg inh 0.501µM, VP16 counter 0.794µM, DT40 TDP1 CPT inconclusive, DT40 TDP1 no CPT 16.4µM
CCOc1ccc(S(=O)(=O)n2ccnc2C)cc1	none (no result: IL-1B inflam inh, DT40 TDP1 CPT, DT40 TDP1 no CPT)
O=C(NC(=S)N1CCc2ccccc21)c1ccccc1Br	ELG1 DNA repair inconclusive, RORg inh 0.1µM, VP16 counter 0.89µM, DT40 TDP1 CPT 18µM, DT40 TDP1 no CPT 21µM
OCCNCc1cc(Br)ccc1OCc1ccccc1	IL-1B inflam inh -58.1, DT40 TDP1 CPT 23.1µM, DT40 TDP1 no CPT 16.4µM
Nc1ccc2c(c1)nnn2-c1ccccc1	ELG1 DNA repair inconclusive, RORg inh inconclusive, IL-1B inflam inh -79
CC(C)(C)NC(=O)CN(C(=O)CNC(=O)c1cccs1)c1ccc2c(c1)OCCO2	RORg inh inconclusive
O=C(C1CC1)N(CCN(Cc1ccccc1)C(=O)C1CC1)Cc1ccccc1	DT40 TDP1 CPT 16µM, DT40 TDP1 no CPT 13µM
COc1ccccc1NC(=O)Nc1ccnn1C1CCN(C(=O)c2cccnc2)CC1	none
CC(=O)c1ccccc1NC(=O)COC(=O)C1=NN(c2ccccc2)C(=O)CC1	none (no result: RORg inh, VP16 counter)
Cc1nn(S(=O)(=O)c2ccc(Cl)cc2)c(C)c1Sc1ccc([N+](=O)[O-])cc1	VP16 counter inconclusive, DT40 TDP1 CPT 16.4µM, DT40 TDP1 no CPT 16.4µM
COc1cccc(NC(=O)CSc2nc(-c3ccccc3)nc3c2Cc2cc(Cl)ccc2O3)c1	none (no result: ELG1 DNA repair, RORg inh, VP16 counter, IL-1B inflam inh)
COc1ccccc1CNc1nc(-c2ccccc2CN(C)C)nc2ccccc12	RORg inh inconclusive, DT40 TDP1 CPT 11.6µM, DT40 TDP1 no CPT 6.51µM (no result: ELG1 DNA repair, IL-1B inflam inh)
